The campaign covered roughly 1,900 compounds. About 250 (13%) were called active. Roughly 4% stayed inconclusive and do not appear here.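 The calls were made as follows: active = fitted curve reaches 40% rescue activity at or below the top valid dose, in every test run; inconclusive = test runs disagree, some active and some inactive; inactive = every run misses the threshold or moves the wrong way.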 Only a sample is shown. Results with a measured potency or affinity are listed apart.
Assay: suppressors of statin myotoxicity in myotubes, dose response, cell-based, C2C12 myotubes, ATP luminescence, cherry pick (AID 624405);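 also: myotubes are challenged with simvastatin at 10 µM to lower ATP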
Conditions: C2C12 myotubes + simvastatin, 48 h, scaled: DMSO wells 0, geranylgeraniol wells 100; series mostly up to 19.5 µM

Row | SMILES | outcome
1 | CCC(C)Nc1ncnc2c1cnn2Cc1ccc(Cl)cc1 (configuration not stated) | inactive
2 | CCN(CC)c1ncnc2c1cnn2Cc1ccc(Cl)cc1 | inactive
3 | Cc1ccc(Cn2ncc3c(NCCCN(C)C)ncnc32)cc1 | inactive
4 | CC(C)CNc1ncnc2c1cnn2Cc1ccc(Cl)cc1 | inactive
5 | Cc1ccc(Cn2ncc3c(N4CCCC4)ncnc32)cc1 | inactive
6 | Clc1ccc(Cn2ncc3c(N4CCOCC4)ncnc32)cc1 | inactive
7 | COc1ccccc1N1CCN(C(=O)c2cc(-c3ccc(F)cc3)[nH]c2C)CC1 | inactive
8 | COc1cc(C)c(S(=O)(=O)n2ccc(C)n2)cc1C | inactive
9 | C[C@@H]1CN([C@@H](C)CO)C(=O)c2cc(C3=CCCCC3)cnc2O[C@H]1CN(C)Cc1ccccc1F | inactive
10 | CC(=O)Nc1sc2c(c1C#N)CCC(C)C2 (configuration not stated) | inactive
11 | Cc1noc(C)c1NC(=O)Nc1ccc2c(c1)CC(=O)N([C@H](C)CO)C[C@H](C)[C@@H](CN(C)Cc1ccc(Oc3ccccc3)cc1)O2 | inactive
12 | C[C@H]1CCCCO[C@H](CN(C)S(=O)(=O)c2cccs2)[C@@H](C)CN([C@@H](C)CO)C(=O)c2cc(NC(=O)Nc3ccc(F)cc3)ccc2O1 | inactive
13 | C[C@H](CO)N1C[C@H](C)[C@H](CN(C)Cc2ccc(Oc3ccccc3)cc2)Oc2ccc(NC(=O)Nc3ccc(C(F)(F)F)cc3)cc2CC1=O | inactive
14 | C[C@H](CO)N1C[C@H](C)[C@@H](CN(C)Cc2ccc(-c3ccccc3)cc2)Oc2ccc(NC(=O)c3ccncc3)cc2CC1=O | inactive
15 | Cc1c(Cl)cccc1NC(=O)CNC(=O)Cc1n[nH]c(=O)c2ccccc12 | inactive
16 | C[C@@H]1CCCCO[C@@H](CN(C)C(=O)Nc2cccc3ccccc23)[C@H](C)CN([C@H](C)CO)C(=O)c2cc(NS(=O)(=O)c3ccc(Cl)cc3)ccc2O1 | inactive
17 | O=C(Nc1ccc(S(=O)(=O)N2CCCCCC2)cc1)c1ccco1 | inactive
18 | N#Cc1nc(-c2ccco2)oc1NCCCn1ccnc1 | inactive
19 | N#Cc1nc(COc2ccccc2)oc1N1CCOCC1 | inactive
20 | CCCOc1cc(C)c(Cl)cc1S(=O)(=O)N(CC)CC | inactive
21 | Cc1ccc(S(=O)(=O)Nc2ccc3c(c2)C(=O)N([C@@H](C)CO)C[C@@H](C)[C@H](CN(C)Cc2ccc(Cl)c(Cl)c2)O3)cc1 | inactive
22 | C[C@@H]1CCCCO[C@H](CN(C)C(=O)Nc2ccc(F)cc2)[C@H](C)CN([C@@H](C)CO)C(=O)c2cc(NC(=O)Cc3ccccc3)ccc2O1 | inactive
23 | CC(C)c1ccc(CNc2nc3nc4c(c(=O)n3[nH]2)CCC4)cc1 | inactive
24 | Cc1ccc(S(=O)(=O)Nc2ccc3c(c2)CC(=O)N([C@@H](C)CO)C[C@H](C)[C@@H](CN(C)S(=O)(=O)c2cccs2)O3)cc1 | inactive
25 | CN(CC(=O)NCc1ccco1)CC(=O)Nc1ccc(F)c(F)c1F | inactive
26 | COc1cc(NC(=O)COC(=O)c2cc(S(=O)(=O)N3CCOCC3)ccc2F)cc(OC)c1 | inactive

Row | SMILES | outcome
27 | COc1cc2c(C(=O)NCCCN3CCN(c4cccc(Cl)c4)CC3)cn(C)c(=O)c2cc1OC | inactive
28 | COc1ccc(S(=O)(=O)Nc2ccc3c(c2)C(=O)N([C@@H](C)CO)C[C@@H](C)[C@H](CN(C)C(=O)Nc2cccc4ccccc24)OCCCC[C@@H](C)O3)cc1 | inactive
29 | Cc1csc(SCC(=O)Nc2cccc(S(=O)(=O)N3CCCC3)c2)n1 | inactive
30 | COc1cccc(NC(=O)CSc2nc(C)cs2)c1 | inactive
31 | COc1ccc(S(=O)(=O)Nc2cccc3c2O[C@H](CN(C)C(=O)Nc2ccc(C(F)(F)F)cc2)[C@H](C)CN([C@H](C)CO)C3=O)cc1 | inactive
32 | C[C@H](CO)N1C[C@H](C)[C@H](CN(C)Cc2ccc(Oc3ccccc3)cc2)Oc2ccc(NC(=O)Nc3ccc(F)cc3)cc2CC1=O | inactive
33 | C[C@@H]1CN([C@@H](C)CO)C(=O)c2cc(C#Cc3ccccc3F)cnc2O[C@H]1CN(C)S(=O)(=O)c1ccccc1F | inactive
34 | CCN(CC)CC(=O)n1c2c(c3ccccc31)CCCC2 | inactive
35 | Clc1ccc(Cn2ncc3c(NCc4ccccc4)ncnc32)cc1 | inactive
36 | O=C(Nc1ccc(S(=O)(=O)N2CCC(C(=O)NC3CCCCC3)CC2)cc1)c1ccco1 | inactive
37 | Nc1ccc2c(S(=O)(=O)O)cccc2c1S(=O)(=O)O | inactive
38 | O=C(Cn1nnc(-c2ccncc2)n1)N(C1CCCCC1)C1CCCCC1 | inactive
39 | COCCn1nnnc1CN(CCc1ccc(OC)c(OC)c1)Cc1cc2ccc(C)cc2[nH]c1=O | inactive
40 | COc1ccc(NC(=O)Nc2ccc3c(c2)CC(=O)N([C@@H](C)CO)C[C@@H](C)[C@H](CN(C)C(=O)Nc2cccc4ccccc24)O3)cc1 | inactive
41 | O=C(CCC1COc2ccccc2O1)Nc1ccccn1 (configuration not stated) | inactive
42 | C[C@@H]1CCCCO[C@@H](CN(C)S(=O)(=O)c2ccc(Cl)cc2)[C@@H](C)CN([C@@H](C)CO)C(=O)c2cc(NS(C)(=O)=O)ccc2O1 | inactive
43 | C[C@@H]1CCCCO[C@@H](CN(C)S(=O)(=O)c2ccc(Cl)cc2)[C@@H](C)CN([C@H](C)CO)C(=O)c2cc(NS(C)(=O)=O)ccc2O1 | inactive
44 | CCC(=O)c1ccc(OCC(=O)O)cc1 | inactive
45 | COc1cc(OC)cc(-c2nc3nc(C)c(CCC(=O)O)c(C)n3n2)c1 | inactive
46 | O=C(CSc1nnc2ccccn12)NNC(=O)c1cccc(Cl)c1 | inactive
47 | COC(=O)c1ccc(CSc2nc3c(cnn3-c3ccc(C)c(C)c3)c(=O)[nH]2)o1 | inactive
48 | COc1ccc(S(=O)(=O)Nc2ccc3c(c2)C(=O)N([C@H](C)CO)C[C@H](C)[C@@H](CN(C)S(=O)(=O)c2ccc(F)cc2)OCCCC[C@H](C)O3)cc1 | inactive
49 | COc1ccc(CC(=O)Nc2cc(C)on2)cc1 | inactive
50 | C[C@@H]1CCCCO[C@H](CN(C)C(=O)Cc2ccccc2)[C@@H](C)CN([C@@H](C)CO)C(=O)c2cc(NS(=O)(=O)c3cn(C)cn3)ccc2O1 | inactive
51 | O=S(=O)(c1ccccc1C(F)(F)F)N1CCN(S(=O)(=O)c2ccccc2C(F)(F)F)CC1 | inactive
52 | CN1C(=O)c2cc(NC(=O)c3cnccn3)ccc2OC[C@H]2O[C@H](CC(=O)NCC3CCCCC3)CC[C@H]21 | inactive
